# Experimental data reported in the supplement of paper PMC8728848.
# The entries come from a sample that favours the strongest signals as a whole.
# B1: Gal 2 (Homo sapiens), P05162 (protein)
# chain: MTGELEVKNMDMKPGSTLKITGSIADGTDGFVINLGQGTDKLNLHFNPRFSESTIVCNSLDGSNWGQEQREDHLCFSPGSEVKFTVTFESDKFKVKLPDGHELTFPNRLGHSHLSYLSVRGGFNMSSFKLKE
# Assays:
# Experiment in all cases: glycan array binding signal (z-score within array); higher = stronger binding
# Conditions in all cases: glycan notation: IUPAC condensed, linker removed
# [1] = biological target: Fuc(a1-2)Gal(b1-3)GalNAc(b1-3)Gal(b1-4)Glc
# Procedure, shortened: (§1)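 Glycan array data were curated from 3228 arrays in the Consortium for Functional Glycomics database and kept only where the protein sequence was available. Glycan names were converted to IUPAC-condensed notation, and columns mapping to the same glycan were averaged. The binding signal is a within-array Z-score, averaged across arrays of the same protein sequence at different concentrations or buffers and across linkers. Negative Z-scores can be read as non-binding.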
# [2] = biological target: Fuc(a1-2)Gal(b1-3)GlcNAc(b1-3)Gal(b1-4)Glc
# Procedure, shortened: as §1
# [3] = biological target: Fuc(a1-2)Gal(b1-3)GlcNAc(b1-3)[Fuc(a1-2)Gal(b1-3)GlcNAc(b1-6)]GalNAc
# Procedure, shortened: as §1
# [4] = biological target: Fuc(a1-2)Gal(b1-3)[Fuc(a1-4)]GlcNAc(b1-2)Man(a1-3)[Fuc(a1-2)Gal(b1-3)[Fuc(a1-4)]GlcNAc(b1-2)Man(a1-6)]Man(b1-4)GlcNAc(b1-4)[Fuc(a1-6)]GlcNAc(b1-4)[Fuc(a1-6)]GlcNAc
# Procedure, shortened: as §1
# [5] = biological target: Fuc(a1-2)Gal(b1-4)GlcNAc(b1-3)Gal(b1-4)GlcNAc
# Procedure, shortened: as §1
# [6] = biological target: Fuc(a1-2)Gal(b1-4)GlcNAc(b1-3)Gal(b1-4)GlcNAc(b1-3)Gal(b1-4)GlcNAc
# Procedure, shortened: as §1
# [7] = biological target: Fuc(a1-2)Gal3S(b1-4)GlcNAc
# Procedure, shortened: as §1
# [8] = biological target: Fuc(a1-2)Gal6S(b1-4)Glc6S
# Procedure, shortened: as §1
# [9] = biological target: Fuc(a1-2)[Gal(a1-3)]Gal(b1-4)GlcNAc
# Procedure, shortened: as §1
# [10] = biological target: Fuc(a1-2)[Gal(a1-3)]Gal(b1-4)GlcNAc(b1-2)Man(a1-3)[Fuc(a1-2)[Gal(a1-3)]Gal(b1-4)GlcNAc(b1-2)Man(a1-6)]Man(b1-4)GlcNAc(b1-4)[Fuc(a1-6)]GlcNAc
# Procedure, shortened: as §1
# [11] = biological target: Fuc(a1-2)[GalNAc(a1-3)]Gal(b1-3)GlcNAc
# Procedure, shortened: as §1
# [12] = biological target: Fuc(a1-2)[GalNAc(a1-3)]Gal(b1-4)GlcNAc
# Procedure, shortened: as §1
# [13] = biological target: Fuc(a1-2)[GalNAc(a1-3)]Gal(b1-4)GlcNAc(b1-2)Man
# Procedure, shortened: as §1
# [14] = biological target: Fuc(a1-2)[GalNAc(a1-3)]Gal(b1-4)[Fuc(a1-3)]GlcNAc(b1-3)GalNAc
# Procedure, shortened: as §1
# Fuc(a1-3)GlcNAc = biological target: Fuc(a1-3)GlcNAc
# Procedure, shortened: as §1
# [15] = biological target: Gal(a1-3)Gal(b1-3)GlcNAc(b1-2)Man(a1-3)[Gal(a1-3)Gal(b1-3)GlcNAc(b1-2)Man(a1-6)]Man(b1-4)GlcNAc(b1-4)GlcNAc
# Procedure, shortened: as §1
# [16] = biological target: Gal(a1-4)Gal(b1-4)GlcNAc(b1-3)Gal(b1-4)Glc
# Procedure, shortened: as §1
# Gal(b1-3)Gal = biological target: Gal(b1-3)Gal
# Procedure, shortened: as §1
# [17] = biological target: Gal(b1-3)GalNAc(a1-3)[Fuc(a1-2)]Gal(b1-4)GlcNAc
# Procedure, shortened: as §1
# [18] = biological target: Gal(b1-3)GlcNAc(a1-3)Gal(b1-4)GlcNAc
# Procedure, shortened: as §1
# [19] = biological target: Gal(b1-3)GlcNAc(b1-3)Gal(b1-4)Glc
# Procedure, shortened: as §1
# [20] = biological target: Gal(b1-3)GlcNAc(b1-3)Gal(b1-4)GlcNAc
# Procedure, shortened: as §1
# [21] = biological target: Gal(b1-3)[Fuc(a1-4)]GlcNAc(b1-3)Gal(b1-4)[Fuc(a1-3)]GlcNAc
# Procedure, shortened: as §1
# [22] = biological target: Gal(b1-3)[Neu5Ac(b2-6)]GalNAc
# Procedure, shortened: as §1
# [23] = biological target: Gal(b1-4)GalNAc(a1-3)[Fuc(a1-2)]Gal(b1-4)GlcNAc
# Procedure, shortened: as §1
# [24] = biological target: Gal(b1-4)GlcNAc(b1-2)Man(a1-3)[Gal(b1-4)GlcNAc(b1-2)Man(a1-6)][GlcNAc(b1-4)]Man(b1-4)GlcNAc(b1-4)[Fuc(a1-6)]GlcNAc
# Procedure, shortened: as §1
# GalNAc(a1-3)Gal = biological target: GalNAc(a1-3)Gal
# Procedure, shortened: as §1
# Glc(a1-6)Glc(a1-6)Glc = biological target: Glc(a1-6)Glc(a1-6)Glc
# Procedure, shortened: as §1
# [25] = biological target: GlcNAc(a1-4)Gal(b1-4)GlcNAc(b1-3)Gal(b1-4)GlcNAc
# Procedure, shortened: as §1
# [26] = biological target: GlcNAc(b1-2)Man(a1-3)[GlcNAc(b1-4)][GlcNAc(b1-2)Man(a1-6)]Man(b1-4)GlcNAc(b1-4)GlcNAc
# Procedure, shortened: as §1
# [27] = biological target: GlcNAc(b1-3)[GlcNAc(b1-6)]GlcNAc(b1-4)GlcNAc
# Procedure, shortened: as §1
# [28] = biological target: GlcNAc(b1-6)Gal(b1-4)GlcNAc
# Procedure, shortened: as §1
# Man(b1-4)GlcNAc = biological target: Man(b1-4)GlcNAc
# Procedure, shortened: as §1
# [29] = biological target: Neu5Ac(a2-3)Gal(b1-3)[Fuc(a1-4)]GlcNAc
# Procedure, shortened: as §1
# [30] = biological target: Neu5Ac(a2-3)Gal(b1-4)GlcNAc(b1-3)Gal(b1-4)GlcNAc
# Procedure, shortened: as §1
# [31] = biological target: Neu5Ac(a2-3)Gal(b1-4)GlcNAc(b1-3)Gal(b1-4)GlcNAc(b1-3)Gal(b1-4)GlcNAc(b1-2)Man(a1-3)[Neu5Ac(a2-3)Gal(b1-4)GlcNAc(b1-3)Gal(b1-4)GlcNAc(b1-3)Gal(b1-4)GlcNAc(b1-2)Man(a1-6)]GalNAc
# Procedure, shortened: as §1
# [32] = biological target: Neu5Ac(a2-3)Gal(b1-4)[Fuc(a1-3)]GlcNAc(b1-3)Gal(b1-4)GlcNAc
# Procedure, shortened: as §1
# [33] = biological target: Neu5Ac(a2-6)Gal(b1-4)GlcNAc(b1-2)Man(a1-3)[GlcNAc(b1-4)][Neu5Ac(a2-6)Gal(b1-4)GlcNAc(b1-2)Man(a1-6)]Man(b1-4)GlcNAc(b1-4)GlcNAc
# Procedure, shortened: as §1
# [34] = biological target: Neu5Ac(a2-6)Gal(b1-4)GlcNAc(b1-2)Man(a1-6)[Man(a1-3)]Man(b1-4)GlcNAc(b1-4)GlcNAc
# Procedure, shortened: as §1
# [35] = biological target: Neu5Ac(a2-6)Gal(b1-4)GlcNAc(b1-3)Gal(b1-4)GlcNAc(b1-2)Man(a1-3)[Neu5Ac(a2-6)Gal(b1-4)GlcNAc(b1-3)Gal(b1-4)GlcNAc(b1-2)Man(a1-6)]GalNAc
# Procedure, shortened: as §1
# [36] = biological target: Neu5Ac(a2-6)Gal(b1-4)GlcNAc(b1-6)[Gal(b1-3)GlcNAc(b1-3)]Gal(b1-4)Glc
# Procedure, shortened: as §1
# [37] = biological target: Neu5Ac(b2-6)Gal(b1-4)GlcNAc
# Procedure, shortened: as §1
# [38] = biological target: Neu5Gc(a2-3)Gal(b1-4)[Fuc(a1-3)]GlcNAc
# Procedure, shortened: as §1
binder,measurement,setting,value
B1,glycan array binding signal (z-score),[1],3.12
same,glycan array binding signal (z-score),[2],2.35
same,glycan array binding signal (z-score),[3],-0.048
same,glycan array binding signal (z-score),[4],0.137
same,glycan array binding signal (z-score),[5],2.16
same,glycan array binding signal (z-score),[6],2.4
same,glycan array binding signal (z-score),[7],-0.17
same,glycan array binding signal (z-score),[8],-0.193
same,glycan array binding signal (z-score),[9],2.52
same,glycan array binding signal (z-score),[10],8.45
same,glycan array binding signal (z-score),[11],3.75
same,glycan array binding signal (z-score),[12],5.89
same,glycan array binding signal (z-score),[13],13.5
same,glycan array binding signal (z-score),[14],-0.08
same,glycan array binding signal (z-score),Fuc(a1-3)GlcNAc,-0.254
same,glycan array binding signal (z-score),[15],-0.222
same,glycan array binding signal (z-score),[16],-0.229
same,glycan array binding signal (z-score),Gal(b1-3)Gal,-0.268
same,glycan array binding signal (z-score),[17],9.48
same,glycan array binding signal (z-score),[18],-0.111
same,glycan array binding signal (z-score),[19],0.74
same,glycan array binding signal (z-score),[20],0.837
same,glycan array binding signal (z-score),[21],-0.269
same,glycan array binding signal (z-score),[22],-0.237
same,glycan array binding signal (z-score),[23],5.71
same,glycan array binding signal (z-score),[24],-0.215
same,glycan array binding signal (z-score),GalNAc(a1-3)Gal,-0.281
same,glycan array binding signal (z-score),Glc(a1-6)Glc(a1-6)Glc,-0.2
same,glycan array binding signal (z-score),[25],-0.28
same,glycan array binding signal (z-score),[26],-0.084
same,glycan array binding signal (z-score),[27],-0.396
same,glycan array binding signal (z-score),[28],-0.272
same,glycan array binding signal (z-score),Man(b1-4)GlcNAc,-0.273
same,glycan array binding signal (z-score),[29],-0.214
same,glycan array binding signal (z-score),[30],-0.292
same,glycan array binding signal (z-score),[31],0.02
same,glycan array binding signal (z-score),[32],-0.229
same,glycan array binding signal (z-score),[33],-0.169
same,glycan array binding signal (z-score),[34],-0.12
same,glycan array binding signal (z-score),[35],-0.008
same,glycan array binding signal (z-score),[36],-0.21
same,glycan array binding signal (z-score),[37],-0.244
same,glycan array binding signal (z-score),[38],-0.212
